Measurements taken from PubChem BioAssay (NCATS).
Records with an inconclusive call do not appear. The source made the active and inactive calls. Calls come from the whole dose curve; as a rule, active = well fitted curve in the direction sought with a large enough effect; inconclusive = small, poorly fitted or top-dose-only effect, or another doubt; inactive = no such curve, though single readings can be large; an effect the other way counts as inactive or inconclusive.

Assays:
[1] = qHTS of pediatric cancer cell lines to identify multiple opportunities for drug repurposing: Primary screen for SJ-GBM2 cells (AID 1347091)
Summary of the method: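 Eight- or eleven-point concentration series, 48 h treatment at 37 degrees C in growth media; readout CellTiter-Glo luminescence. Potency and efficacy were taken from the concentration-response curves.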

[2] = qHTS of pediatric cancer cell lines to identify multiple opportunities for drug repurposing: Primary screen for A673 cells (AID 1347092); note: nearly all actives have a fitted effect of over 45% in size
Summary of the method: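 Cells are plated, rested 5 h, dosed by pintool, incubated 48 h, then lysed with CellTiter-Glo and read by luminescence. DMSO is the neutral control; bortezomib at 2.3 uM final is the positive control.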

[3] = qHTS of pediatric cancer cell lines to identify multiple opportunities for drug repurposing: Primary screen for SK-N-MC cells (AID 1347093)
Summary of the method: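 Metabolically active cells were quantified by ATP-dependent luminescence (CellTiter-Glo, 15 min at room temperature) following 48 h treatment. Cells had been plated at 500-1,000 per well and settled for 5 h beforehand.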

[4] = qHTS of pediatric cancer cell lines to identify multiple opportunities for drug repurposing: Primary screen for BT-37 cells (AID 1347094)
Summary of the method: (§1)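 Phenotypic viability qHTS, 48 h compound exposure, CellTiter-Glo luminescence read-out; multi-concentration dosing so that potency and efficacy derive directly from the primary screen's curves.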

[5] = qHTS of pediatric cancer cell lines to identify multiple opportunities for drug repurposing: Primary screen for NB-EBc1 cells (AID 1347095)
Summary of the method: as §1

[6] = qHTS of pediatric cancer cell lines to identify multiple opportunities for drug repurposing: Primary screen for U-2 OS cells (AID 1347096); note: nearly all actives have a fitted effect of over 50% in size
Summary of the method: (§2)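 Cells (500-1,000/well) in growth media were settled 5 h at 37 degrees C, then given compounds for 48 h. Viability was read as CellTiter-Glo luminescence. Primary runs used MIPE at 11 points (0.78 nM-46 µM) and NPC at 8 points (0.59 nM-46 µM); follow-ups used 11 points.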

[7] = qHTS of pediatric cancer cell lines to identify multiple opportunities for drug repurposing: Primary screen for Saos-2 cells (AID 1347097); note: nearly all actives have a fitted effect of over 40% in size
Summary of the method: as §1

[8] = qHTS of pediatric cancer cell lines to identify multiple opportunities for drug repurposing: Primary screen for SK-N-SH cells (AID 1347098); note: nearly all actives have a fitted effect of over 65% in size
Summary of the method: (§3)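 Cells (500-1,000/well) rested 5 h, then received compounds for 48 h; metabolically active cells were measured by CellTiter-Glo luminescence. Final concentrations spanned up to 46 µM (MIPE, 11-point) or 0.59 nM-46 µM (NPC, 8-point) in primary screens, 11-point in follow-ups.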

[9] = qHTS of pediatric cancer cell lines to identify multiple opportunities for drug repurposing: Primary screen for NB1643 cells (AID 1347099); note: nearly all actives have a fitted effect of over 50% in size
Summary of the method: as §1

[10] = qHTS of pediatric cancer cell lines to identify multiple opportunities for drug repurposing: Primary screen for BT-12 cells (AID 1347101); note: nearly all actives have a fitted effect of over 25% in size
Summary of the method: as §3

[11] = qHTS of pediatric cancer cell lines to identify multiple opportunities for drug repurposing: Primary screen for Rh18 cells (AID 1347102); note: nearly all actives have a fitted effect of over 65% in size
Summary of the method: as §2

[12] = qHTS of pediatric cancer cell lines to identify multiple opportunities for drug repurposing: Primary screen for OHS-50 cells (AID 1347103); note: nearly all actives have a fitted effect of over 40% in size
Summary of the method: as §3

[13] = qHTS of pediatric cancer cell lines to identify multiple opportunities for drug repurposing: Primary screen for RD cells (AID 1347104); note: nearly all actives have a fitted effect of over 55% in size
Summary of the method: as §1

[14] = qHTS of pediatric cancer cell lines to identify multiple opportunities for drug repurposing: Primary screen for MG 63 (6-TG R) cells (AID 1347105); note: nearly all actives have a fitted effect of over 50% in size
Summary of the method: as §1

[15] = qHTS of pediatric cancer cell lines to identify multiple opportunities for drug repurposing: Primary screen for control Hh wild type fibroblast cells (AID 1347106); note: nearly all actives have a fitted effect of over 55% in size
Summary of the method: as §2

[16] = qHTS of pediatric cancer cell lines to identify multiple opportunities for drug repurposing: Primary screen for Rh30 cells (AID 1347107); note: nearly all actives have a fitted effect of over 75% in size
Summary of the method: as §2

[17] = qHTS of pediatric cancer cell lines to identify multiple opportunities for drug repurposing: Primary screen for Rh41 cells (AID 1347108); note: nearly all actives have a fitted effect of over 70% in size
Summary of the method: as §1

[18] = qHTS of pediatric cancer cell lines to identify multiple opportunities for drug repurposing: Primary screen for LAN-5 cells (AID 1347100)
Summary of the method: as §2

[19] = qHTS of pediatric cancer cell lines to identify multiple opportunities for drug repurposing: Confirmatory screen for NB1643 cells (AID 1347109); note: nearly all actives have a fitted effect of over 45% in size
Summary of the method: as §2

[20] = qHTS of pediatric cancer cell lines to identify multiple opportunities for drug repurposing: Confirmatory screen for A673 cells (AID 1347110);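 note: cells exposed to compound for 48 h before the viability read; nearly all actives have a fitted effect of over 65% in size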
Summary of the method: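 Cells plated at 500-1,000/well were treated five hours later with multi-point dilutions up to 46 µM final. After two days, CellTiter-Glo was added and luminescence read.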

Measured: Potency
Potency is the fitted concentration of half-maximal effect.

CCOC(=O)[C@H](CCc1ccccc1)N[C@@H](C)C(=O)N1[C@@H](C(=O)O)C[C@H]2CCC[C@@H]21
inactive: [15]
active: [1] 20.9 µM | [2] 9.35 µM | [3] 1.87 µM | [4] 21.7 µM | [5] 18.7 µM | [6] 18.7 µM | [7] 14.8 µM | [8] 4.82 µM | [9] 3.32 µM | [10] 24.3 µM | [11] 16.6 µM | [12] 19.3 µM | [13] 18.7 µM | [14] 18.7 µM | [16] 18.7 µM | [17] 11.8 µM

C[C@H](NCc1ccc(OCc2cccc(F)c2)cc1)C(N)=O
active: [1] 10.5 µM | [2] 5.9 µM | [3] 2.64 µM | [4] 19.3 µM | [5] 10.5 µM | [6] 18.7 µM | [7] 16.6 µM | [8] 30.4 µM | [9] 14.8 µM | [11] 20.9 µM | [12] 4.85 µM | [13] 16.6 µM | [14] 18.7 µM | [17] 18.7 µM

COc1cc(C)c(Sc2cnc(NC(=O)c3ccc(CNC(C)C(C)(C)C)cc3)s2)cc1C(=O)N1CCN(C(C)=O)CC1 (centres undefined)
active: [1] 4.69 µM | [2] 2.35 µM | [3] 2.09 µM | [4] 7.69 µM | [5] 0.743 µM | [8] 4.82 µM | [9] 3.72 µM | [18] 1.66 µM | [10] 19.3 µM | [11] 14.8 µM | [12] 4.85 µM | [13] 14.8 µM | [14] 14.8 µM
inactive: [6] | [7]

CC(C=CC(=O)NO)=C[C@@H](C)C(=O)c1ccc(N(C)C)cc1
active: [1] 1.87 µM | [2] 0.59 µM | [3] 0.264 µM | [4] 1.22 µM | [5] 0.418 µM | [6] 1.48 µM | [7] 0.935 µM | [8] 2.71 µM | [9] 0.935 µM | [18] 0.59 µM | [10] 1.93 µM | [11] 0.526 µM | [12] 0.863 µM | [13] 1.32 µM | [14] 2.35 µM | [15] 10.5 µM | [16] 7.43 µM | [17] 1.48 µM | [19] 0.585 µM | [20] 0.827 µM

CC(C)(N)c1ccc(-c2nc3ccccc3nc2-c2ccccc2)cc1
active: [1] 23.5 µM | [2] 5.9 µM | [3] 4.69 µM | [4] 15.3 µM | [5] 18.7 µM | [7] 1.05 µM | [8] 21.5 µM | [9] 23.5 µM | [18] 13.2 µM | [10] 24.3 µM | [11] 20.9 µM | [12] 7.69 µM | [13] 16.6 µM | [14] 23.5 µM | [17] 10.5 µM | [20] 2.93 µM
inactive: [6]

CC(=O)OCC(=O)[C@@]1(O)CC[C@H]2[C@@H]3CCC4=CC(=O)CC[C@]4(C)[C@@H]3C(=O)C[C@@]21C
inactive: [1] | [2] | [3] | [4] | [5] | [6] | [7] | [8] | [9] | [10] | [11] | [12] | [13] | [14] | [15] | [16] | [17]

O=C(O)C=Cc1ccc(Cn2ccnc2)cc1
inactive: [1] | [2] | [3] | [4] | [5] | [6] | [7] | [8] | [18] | [10] | [11] | [12] | [13] | [14] | [15] | [16] | [17]

NC(=O)Nc1cc(-c2ccc(CN3CCOCC3)cc2)sc1C(N)=O
active: [1] 0.059 µM | [2] 5.9 µM | [3] 0.105 µM | [4] 21.7 µM | [5] 0.235 µM | [6] 18.7 µM | [7] 2.35 µM | [8] 1.36 µM | [9] 0.0296 µM | [18] 0.0332 µM | [10] 24.3 µM | [12] 0.217 µM | [13] 8.33 µM | [14] 11.8 µM | [17] 7.43 µM | [19] 0.414 µM | [20] 11.7 µM
inactive: [15]

CC(=O)N1CCN(c2ccc(OCc3nn(C)c(C)c3-c3cccc4c(CCCOc5cccc6ccccc56)c(C(=O)O)n(Cc5cccnc5)c34)cc2)CC1
active: [1] 1.05 µM | [2] 0.0743 µM | [3] 0.0235 µM | [4] 0.485 µM | [5] 0.418 µM | [6] 3.72 µM | [7] 3.72 µM | [8] 3.83 µM | [9] 0.209 µM | [10] 2.43 µM | [11] 0.59 µM | [12] 0.109 µM | [13] 1.66 µM | [14] 14.8 µM | [15] 0.526 µM | [16] 4.69 µM
inactive: [19]

Cn1cc(C[C@@H](N)C(=O)O)c2ccccc21
inactive: [1] | [2] | [3] | [4] | [5] | [6] | [7] | [8] | [9] | [18] | [10] | [11] | [12] | [13] | [14] | [15] | [16]
